The nature of assay [1]: NCI Yeast Anticancer Drug Screen. Data for the rad50 strain (AID 155).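 Further: 0% = growth of vehicle-only cultures of the same strain.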 As to conditions: S. cerevisiae rad50 strain growth inhibition, stronger effect = higher value. The method, boiled down:
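Yeast carrying a defined DNA repair defect were exposed to test compounds, and growth was compared with vehicle-treated controls to give percent inhibition.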

A short description of assay [2]: NCI Yeast Anticancer Drug Screen. Data for the mec2-1 strain (AID 157). As to conditions: S. cerevisiae mec2-1 strain, stronger effect = higher value. The method, boiled down:
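Mutant yeast (mec2-1) grown with compound; growth inhibition relative to vehicle control reported.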

Assay [3] is described as follows: NCI Yeast Anticancer Drug Screen. Data for the sgs1 mgt1 strain (AID 161).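 Further: 0% = growth of cultures given vehicle only.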 As to conditions: S. cerevisiae sgs1 mgt1 strain, stronger effect = higher value. The method, boiled down: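 Percent growth inhibition was derived by comparing compound-exposed mutant yeast with vehicle-exposed cultures. The strain carries alterations in DNA damage repair.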
Assay [4] in a line: NCI Yeast Anticancer Drug Screen. Data for the cln2 rad14 strain (AID 165).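 Further: 0% = growth equal to vehicle treated cultures.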 The conditions noted are these: S. cerevisiae cln2 rad14 strain, stronger effect = higher value. The method in brief: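 Readout is yeast growth inhibition versus vehicle-treated controls, using a strain with cln2 and rad14 alterations exposed to compound.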
Assay [5] can be described thus: NCI Yeast Anticancer Drug Screen. Data for the bub3 strain (AID 167). The conditions noted are these: S. cerevisiae bub3 mutant strain, stronger effect = higher value. The method, boiled down:
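Compounds were applied to a genetically altered yeast strain carrying a cell-cycle control defect. Growth inhibition was scored against vehicle-treated controls.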

Assay [6] in a line: NCI Yeast Anticancer Drug Screen. Data for the mlh1 rad18 strain (AID 175). As to conditions: S. cerevisiae mlh1 rad18 strain growth inhibition, stronger effect = higher value. The method, boiled down:
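Genetically defined yeast (DNA repair-deficient) exposed to compounds; growth inhibition determined relative to vehicle.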

[7] abbreviates: at 5.0 µM (retest, dose inferred, filed as 0.5).
Where [8] appears, read: at 50.0 µM (retest, dose inferred, filed as 5.0).

SMILES strings stand for the structures. This is part of a sample that, as a whole, favours compounds with a hit. Of some 79,000 tested, about 15% had one in any assay. Values without a mark were called inactive. Active and inactive are the calls of the source. No stated cut-off is given here; in the data, active means growth inhibition above about 70%; inactive means the rest.

With `Cc1cccc(Cc2ccc(Cl)cc2)c1O`, the growth inhibition was 4% in assay [1] (setting [7]); 99% (active) in assay [1] (setting [8]); 99.3% (active) in assay [1] (at 50.0 µM); -1% in assay [2] (setting [7]); 100% (active) in assay [2] (setting [8]); 99.5% (active) in assay [2] (at 50.0 µM). For the same molecule, the growth inhibition in assay [3] (setting [7]) was 5%; in assay [3] (setting [8]) it was 99% (active); in assay [3] (at 50.0 µM) it was 99.5% (active); in assay [4] (setting [7]), -10%; in assay [4] (setting [8]) it was 99% (active); in assay [4] (at 50.0 µM), 99.3% (active). The growth inhibition in assay [5] (setting [7]) was -6%; in assay [5] (setting [8]), 99% (active); in assay [5] (at 50.0 µM) it was 99.2% (active); in assay [6] (setting [7]), -2%; in assay [6] (setting [8]), 99% (active); in assay [6] (at 50.0 µM) it was 99% (active).

For the molecule `CN(c1ccc(C(N)=O)cc1)c1c(O)c2ccccc2[nH]c1=O`, the growth inhibition in assay [1] (setting [7]) was 1%; in assay [1] (setting [8]), 58%; in assay [1] (at 50.0 µM), -27.9%; in assay [2] (setting [7]) it was -1%; in assay [2] (setting [8]), 48%; in assay [2] (at 50.0 µM), 6.8%. Moreover, the growth inhibition in assay [3] (setting [7]) was 1%; in assay [3] (setting [8]) it was 51%; in assay [3] (at 50.0 µM) it was 14.6%; in assay [4] (setting [7]) it was 4%; in assay [4] (setting [8]), 42%; in assay [4] (at 50.0 µM), 24.9%. The growth inhibition in assay [5] (setting [7]) was -4%; in assay [5] (setting [8]), 46%; in assay [5] (at 50.0 µM), 23.5%; in assay [6] (setting [7]), 0%; in assay [6] (setting [8]), 63%; in assay [6] (at 50.0 µM) it was 15.5%.

Take `NC(=O)SCC(=O)Nc1ccccc1`: the growth inhibition in assay [1] (setting [7]) was 5%; in assay [1] (setting [8]), 82% (active); in assay [1] (at 50.0 µM) it was 86.5% (active); in assay [2] (setting [7]) it was -1%; in assay [2] (setting [8]), 83% (active); in assay [2] (at 50.0 µM) it was 67.9%. In addition, the growth inhibition in assay [3] (setting [7]) was 1%; in assay [3] (setting [8]), 82% (active); in assay [3] (at 50.0 µM), 87.8% (active); in assay [4] (setting [7]), 5%; in assay [4] (setting [8]), 81% (active); in assay [4] (at 50.0 µM), 80% (active). In addition, the growth inhibition was 3% in assay [5] (setting [7]); 83% (active) in assay [5] (setting [8]); 83.6% (active) in assay [5] (at 50.0 µM); 3% in assay [6] (setting [7]); 87% (active) in assay [6] (setting [8]); 87.2% (active) in assay [6] (at 50.0 µM).

As to `CC(=O)OCCCCCCCCCCCCCCO`, the growth inhibition in assay [1] (setting [7]) was -1%; in assay [1] (setting [8]), 98% (active); in assay [1] (at 50.0 µM) it was 50%; in assay [2] (setting [7]), 0%; in assay [2] (setting [8]) it was 99% (active); in assay [2] (at 50.0 µM), -15.1%. The growth inhibition was -4% in assay [3] (setting [7]); 99% (active) in assay [3] (setting [8]); -1.2% in assay [3] (at 50.0 µM); -3% in assay [4] (setting [7]); 98% (active) in assay [4] (setting [8]); -33.1% in assay [4] (at 50.0 µM). For the same molecule, the growth inhibition in assay [5] (setting [7]) was 1%; in assay [5] (setting [8]), 99% (active); in assay [5] (at 50.0 µM), 43%; in assay [6] (setting [7]), -2%; in assay [6] (setting [8]) it was 98% (active); in assay [6] (at 50.0 µM), 4.25%.

Regarding `CN(C)c1ccc(C=Nc2cncc3ccccc23)cc1`, the growth inhibition in assay [1] (setting [7]) is 0%; in assay [1] (setting [8]), -11%; in assay [1] (at 50.0 µM), -55.6%; in assay [2] (setting [7]), 5%; in assay [2] (setting [8]) it was -9%; in assay [2] (at 50.0 µM), -18.6%. For the same molecule, the growth inhibition in assay [3] (setting [7]) is -3%; in assay [3] (setting [8]) it was 10%; in assay [3] (at 50.0 µM) it was -12.8%; in assay [4] (setting [7]), -20%; in assay [4] (setting [8]) it was -6%; in assay [4] (at 50.0 µM) it was -39.5%. Moreover, the growth inhibition in assay [5] (setting [7]) was 3%; in assay [5] (setting [8]), 4%; in assay [5] (at 50.0 µM), -6.05%; in assay [6] (setting [7]) it was 7%; in assay [6] (setting [8]), 4%; in assay [6] (at 50.0 µM), -7.35%.

For the molecule `N=c1n(CC(=O)NC23CC4CC(CC(C4)C2)C3)c2ccccc2n1Cc1ccc(Cl)cc1`, the growth inhibition in assay [1] (setting [7]) was 33%; in assay [1] (setting [8]), 33%; in assay [1] (at 50.0 µM), 92.5% (active); in assay [2] (setting [7]), 13%; in assay [2] (setting [8]) it was 13%; in assay [2] (at 50.0 µM), 93.3% (active). The growth inhibition in assay [3] (setting [7]) is 14%; in assay [3] (setting [8]), 14%; in assay [3] (at 50.0 µM), 93.4% (active); in assay [4] (setting [7]), -2%; in assay [4] (setting [8]), -2%; in assay [4] (at 50.0 µM), 92.4% (active). In addition, the growth inhibition was -2% in assay [5] (setting [7]); -2% in assay [5] (setting [8]); 91.4% (active) in assay [5] (at 50.0 µM); 13% in assay [6] (setting [7]); 13% in assay [6] (setting [8]); 90.3% (active) in assay [6] (at 50.0 µM).

For `O=C1c2scc(-c3ccccc3)c2-n2cccc21`, the growth inhibition was -6% in assay [1] (setting [7]); 96% (active) in assay [1] (setting [8]); 78.5% (active) in assay [1] (at 50.0 µM); -10% in assay [2] (setting [7]); 95% (active) in assay [2] (setting [8]); 90.1% (active) in assay [2] (at 50.0 µM). Besides, the growth inhibition in assay [3] (setting [7]) is 2%; in assay [3] (setting [8]) it was 87% (active); in assay [3] (at 50.0 µM), 82.5% (active); in assay [4] (setting [7]), 10%; in assay [4] (setting [8]), 81% (active); in assay [4] (at 50.0 µM) it was 80.8% (active). For the same molecule, the growth inhibition is -16% in assay [5] (setting [7]); 94% (active) in assay [5] (setting [8]); 79% (active) in assay [5] (at 50.0 µM); -16% in assay [6] (setting [7]); 94% (active) in assay [6] (setting [8]); 88.2% (active) in assay [6] (at 50.0 µM).

Regarding `O=[N+]([O-])c1ccc(Sc2ccc([N+](=O)[O-])o2)cc1`, the growth inhibition in assay [1] (setting [7]) is 95% (active); in assay [1] (setting [8]), 99% (active); in assay [1] (at 50.0 µM), 13.9%; in assay [2] (setting [7]), 94% (active); in assay [2] (setting [8]) it was 100% (active); in assay [2] (at 50.0 µM), 16.5%. In addition, the growth inhibition in assay [3] (setting [7]) is 95% (active); in assay [3] (setting [8]) it was 100% (active); in assay [3] (at 50.0 µM) it was 52.1%; in assay [4] (setting [7]) it was 89% (active); in assay [4] (setting [8]), 99% (active); in assay [4] (at 50.0 µM), -9.05%. The growth inhibition is 98% (active) in assay [5] (setting [7]); 99% (active) in assay [5] (setting [8]); 60.7% in assay [5] (at 50.0 µM); 97% (active) in assay [6] (setting [7]); 99% (active) in assay [6] (setting [8]); 59.8% in assay [6] (at 50.0 µM).

`CCOC(=O)Sc1nc2ccccc2[nH]1`: the growth inhibition in assay [1] (setting [7]) was 4%; in assay [1] (setting [8]), 6%; in assay [1] (at 50.0 µM), 53.2%; in assay [2] (setting [7]), 2%; in assay [2] (setting [8]), 3%; in assay [2] (at 50.0 µM), 25.2%. Besides, the growth inhibition in assay [3] (setting [7]) was 4%; in assay [3] (setting [8]), 0%; in assay [3] (at 50.0 µM), 62.1%; in assay [4] (setting [7]) it was 3%; in assay [4] (setting [8]), 1%; in assay [4] (at 50.0 µM) it was 13.7%. Also, the growth inhibition was 2% in assay [5] (setting [7]); 2% in assay [5] (setting [8]); 7.45% in assay [5] (at 50.0 µM); 0% in assay [6] (setting [7]); 7% in assay [6] (setting [8]); 29.4% in assay [6] (at 50.0 µM).

(Values after PubChem BioAssay (NCI).)
